Hits are enriched below; roughly 2.5% of the tested compounds scored in any of these assays.
TROY NFkB inh – TROY signaling inhibition. Q293 LMP1-TROYcd NF-kB luciferase reporter, 4 h. inhibition, % at 10 µM. 360,000 compounds, 0.98% hits. AID 1347056;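 active = compounds whose plate-normalised and pattern-corrected inhibition of the luciferase reporter signal at the single screening dose is 50% or more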
TWEAK-Fn14 inh – TWEAK-Fn14 signaling inhibition; TWEAK-stimulated Fn14 reporter cells, luciferase luminescence, 8 h; inhibition, % at 10 µM; 360,000 compounds, 2% hits; AID 1159606; in the data active = inhibition above about 50%
LGR2 inh – blocks bursicon-induced cAMP signaling via Drosophila LGR2 | inhibition, % at 9.99 µM | 380,000 compounds, 0.35% hits | HEK293 LGR2, CRE-luciferase, bursicon-stimulated, 4 h;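 active = drop in luminescence signal, shown as inhibition above about 50% in the replicate tests, limit read from the data, passing the limit was not always enough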;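 note: agonist challenge used bursicon conditioned medium at about half maximal strength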
EBV LMP1 NFkB – reduces LMP1-driven NF-kappaB luciferase signal; 350,000 compounds, 0.69% hits; LMP1-induced NF-kappaB luciferase reporter cells, luminescence; inhibition, % at 12.5 µM; in the data active = inhibition above about 41%
EWS-Fli inh – blocks EWS/Fli oncoprotein-driven transcription. A673 NR0B1-luciferase reporter, viability-normalised. 350,000 compounds, 0.67% hits. inhibition, % at 12.6 µM;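 active = mean inhibition of at least 50% after viability correction, with every replicate also passing that limit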;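 note: firefly luciferase signal divided by Alamar Blue viability fluorescence both relative to DMSO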
A number is an active result; - = inactive; . = not tested or not shown.

SMILES | TROY NFkB inh | TWEAK-Fn14 inh | LGR2 inh | EBV LMP1 NFkB | EWS-Fli inh
CC(C)[C@H]1C(=O)O[C@H](C(C)C)C(=O)N(C)[C@@H](C(C)C)C(=O)O[C@H](C(C)C)C(=O)N(C)[C@@H](C(C)C)C(=O)O[C@H](C(C)C)C(=O)N1C | 56.2 | 55.9 | . | 56.3 | .
O=C(Cc1ccccc1)N1CCCCN2[C@H](CO)[C@@H](c3ccc(-c4ccccc4)cc3)[C@@H]2C1 | . | . | - | . | .
O=C1CN=C(c2ccccc2Cl)c2cc(Br)ccc2N1 | - | - | - | - | -
Fc1ccc(CNCCc2ccccc2F)cc1 | 70.4 | - | - | - | -
CC[C@@]1(O)C(=O)OCc2c1cc1n(c2=O)Cc2cc3c(NC(=O)CN)cccc3nc2-1 | - | - | - | 76.7 | 55.8
O=C(Cc1cccnc1)N1CCCCN2[C@@H](CO)[C@H](c3ccc(C#CC4(O)CCCC4)cc3)[C@@H]2C1 | . | . | - | . | -
COC(=O)[C@@H]1[C@@H](CO)[C@@H]2Cn3c(ccc(-c4cccc(F)c4)c3=O)[C@H]1N2C(=O)CC1CC1 | . | . | - | . | -
CCCCNC(=O)c1c(N)n(Cc2ccc3c(c2)OCO3)c2nc3ccccc3nc12 | 59.5 | 51.2 | - | - | -
O=C(O)[C@@H]1[C@@H](CO)[C@@H]2Cn3c(ccc(-c4ccncc4)c3=O)[C@H]1N2C(=O)C1CCCC1 | . | . | - | . | -
C/C=C/c1ccc(C2[C@@H]3CN(Cc4cccc(F)c4)C[C@H]2N3)cc1 (stereo partly specified) | . | . | - | . | -
CC(=NNC(=S)N1CC2CCC(CC2)C1)c1nccs1 | - | - | - | 72.8 | -
COc1cc(/C=C(/C)[N+](=O)[O-])ccc1OCc1ccccc1Cl | 56.5 | 72.5 | . | - | .
COc1ccc(-c2ccc([C@@H]3[C@@H](CO)N4CCCCN(C(=O)Cc5ccccc5)C[C@H]34)cc2)cc1 | . | . | - | . | .
CC(=O)O[C@@H]1CC[C@]2(C)C3CC[C@]4(C)C(=O)[C@H](O)CC4C3[C@@H](OC(C)=O)C[C@H]2C1 (stereo partly specified) | - | 52.8 | - | - | -
Cc1cc(N(CCCl)CCCl)ccc1C=NNC(=O)c1cccnc1 | - | - | - | 73.9 | -
CC1=CC2/C=C(\C)CCC(O)C(O)/C=C/C(=O)C23C(=O)NC(CC(C)C)C3C1C (stereo unspecified) | 60.5 | 93.1 | . | - | .
CC(C)CC#Cc1ccc([C@H]2[C@@H](CO)N3CCCCN(C(=O)Cc4ccccn4)C[C@H]23)cc1 | . | . | - | . | -
CC(=O)N1[C@@H]2c3ccc(-c4cccc(C(=O)N(C)C)c4)c(=O)n3C[C@H]1[C@H](CO)[C@H]2C(=O)O | . | . | - | . | -
CCC(=O)N1[C@@H]2Cn3c(ccc(-c4cccc(F)c4)c3=O)[C@H]1[C@@H](C(=O)OC)[C@@H]2CO | . | . | - | . | -
CC(C)n1c(O)c(C2c3cc(Cl)ccc3Oc3[nH]c(=O)n(C(C)C)c(=O)c32)c(=O)[nH]c1=O (stereo unspecified) | - | 100.1 | . | - | .
CCC1(OC(=O)CN)C(=O)OCc2c1cc1n(c2=O)Cc2cc3ccccc3nc2-1 (stereo unspecified) | 68.9 | 81.6 | 96.4 | 80.6 | .
C[C@@H]1CN([C@H](C)CO)C(=O)c2c(c3ccccc3n2C)-c2ccccc2CO[C@H]1CN(C)C(=O)Oc1ccccc1 | . | . | - | . | .
COC(=O)C12OCC34C(CC5C(C)=C(O)C(=O)CC5(C)C3C(O)C1O)OC(=O)C(OC(=O)/C=C(\C)C(C)C)C24 (stereo unspecified) | 84.7 | 94.8 | 101.1 | 95.4 | -
CCOc1cccc(CNC2CN3CCC2CC3)c1 (stereo unspecified) | - | - | - | - | -
Cc1cc(C)cc(N2C(=O)NC(=O)/C(=C\c3cccn3-c3ccccc3)C2=O)c1 | - | 65.8 | - | - | -
SMILES | TROY NFkB inh | TWEAK-Fn14 inh | LGR2 inh | EBV LMP1 NFkB | EWS-Fli inh
Cc1ccc(OC(=O)N(C)C[C@H]2OCc3ccccc3-c3c(n(C)c4ccccc34)C(=O)N([C@H](C)CO)C[C@@H]2C)cc1 | . | . | - | . | -
COC(=O)[C@H]1[C@H](CO)[C@H]2Cn3c(ccc(-c4cccnc4)c3=O)[C@@H]1N2CCc1ccccc1 | . | . | - | . | -
COC(=O)[C@H]1[C@H](CO)[C@H]2Cn3c(ccc(-c4ccccc4F)c3=O)[C@@H]1N2C(=O)C1CC1 | . | . | - | . | -
NC(N)=N/N=C/c1cn(-c2ccccc2)nc1-c1cccs1 | - | - | 105.6 | - | -
COc1ccc(-c2ccc([C@@H]3[C@H]4CN(C(=O)Cc5ccccc5)CCCCN4[C@H]3CO)cc2)cc1 | . | . | - | . | .
O=C1C=CC(=O)C2C1C1(Cl)C(Cl)=C(Cl)C2(Cl)C1(Cl)Cl (stereo unspecified) | - | 56.7 | - | - | -
COC12C(COC(N)=O)C3=C(C(=O)C(C)=C(N)C3=O)N1CC1C2N1C (stereo unspecified) | - | - | - | 63.4 | -
COC(COC(N)=O)C1=C(N2CC2)C(=O)C(C)=C(N2CC2)C1=O (stereo unspecified) | - | - | - | - | -
CCN1[C@@H]2Cn3c(ccc(-c4cccc(OC)c4)c3=O)[C@H]1[C@@H](C(=O)OC)[C@@H]2CO | . | . | - | . | -
Cc1cc(C)cc(N2C(=O)NC(=O)/C(=C\c3cccn3-c3ccc(Cl)cc3)C2=O)c1 | 52.9 | 103.0 | . | - | .
O=C1CN=C(c2ccc[nH]2)c2cc(Cl)ccc2N1 | - | - | - | 56.9 | -
Oc1c(Cl)c(Cl)c(Cl)c(Cl)c1Cl | 63.6 | - | . | - | -
CCCCCCn1c(N)c(C(=O)NCCN2CCOCC2)c2nc3ccccc3nc21 | . | 55.8 | . | - | .
O=C(NN=Cc1ccc(N(CCCl)CCCl)cc1)C(=O)c1c[nH]c2ccccc12 | - | - | - | - | -
O=C(NN=Cc1ccc(N(CCCl)CCCl)cc1Cl)c1cccnc1 | - | - | - | 78.4 | -
COC(=O)[C@@H]1[C@@H](CO)[C@@H]2Cn3c(ccc(-c4ccccc4)c3=O)[C@H]1N2CC1CCCCC1 | . | . | - | . | -
CCCCn1c(N)c(C(=O)NCc2cccs2)c2nc3ccccc3nc21 | 67.5 | - | . | - | .
O=C(NN=Cc1ccc(N(CCCl)CCCl)cc1)c1cc(=O)[nH]c(=O)[nH]1 | - | - | - | - | -
O=C(Cc1ccccc1)N1CCCCN2[C@H](C1)[C@@H](c1ccc(-c3ccccc3)cc1)[C@@H]2CO | . | . | - | . | .
COc1cccc(CNC2CN3CCC2CC3)c1OC (stereo unspecified) | - | 68.2 | . | - | .
C/C1=C\[C@@H](C)C/C=C/[C@H]2[C@@H]3O[C@]3(C)[C@@H](C)[C@H]3[C@H](Cc4c[nH]c5ccccc45)NC(=O)[C@]32C(=O)/C=C/C(=O)[C@@H]1O | - | - | . | - | .
COC1=C(C)C(=O)C2=C(C1=O)C(CO)N1C(C#N)C3CC4C(C1C2N1CCOC41)N3C (stereo unspecified) | - | - | - | 85.6 | -
CCCCCn1c(N)c(C(=O)NCCN2CCOCC2)c2nc3ccccc3nc21 | - | - | . | - | .
O=C(Cc1ccccn1)N1CCCCN2[C@H](C1)[C@@H](c1ccc(Br)cc1)[C@@H]2CO | . | . | - | . | -
O=c1c2ccccc2nc(-c2cccs2)n1-c1ccccc1 | - | - | . | - | .

Screens from PubChem BioAssay.
